Data published in PubChem BioAssay AID1159580 (chemical genetic matrix, 2015).
Hit rate of the full screen: of about 5,500 compounds, about 2,000 (36%) were called active. Not shown: some 18% with an inconclusive outcome. No stated cut-off is given here; in the data, active means normalized growth mostly below about 0.91 (no sharp cut-off); inconclusive means no clear call, values can overlap the other calls; inactive means mostly above about 0.92. The list shows a part of the results.

Assay: chemical genetic growth profiling, strain panel (AID 1159580);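 further: tested at 20 µM; growth read once vehicle control cultures reached saturation at 30 °C; 1 = growth at the plate median or of vehicle wells; lower values mean less growth of the strain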
Conditions: S. cerevisiae deletion strains, growth OD
[1] = locus YDL101C, strain DUN1, active compounds read low
[2] = locus YHR030C, strain SLT2, active compounds read low

Measured: normalized growth

O=C(CO/N=C\c1ccc(Cl)cc1Cl)NNC(=S)Nc1cc(Cl)ccc1Cl
inactive: locus YAR019C, strain CDC15, active compounds read low 1 | locus YBL105C, strain PKC1, active compounds read low 0.992 | locus YBR135W, strain CKS1, active compounds read low 1 | locus YBR136W, strain MEC1, active compounds read low 1.01 | locus YBR160W, strain CDC28, active compounds read low 1 | locus YDL017W, strain CDC7, active compounds read low 1 | locus YDL028C, strain MPS1, active compounds read low 1 | [1] 0.978 | locus YDL108W, strain KIN28, active compounds read low 1.01 | locus YDL132W, strain cdc53, active compounds read low 1 | locus YDL214C, strain PRR2, active compounds read low 0.999 | locus YDR052C, strain DBF4, active compounds read low 1 | locus YDR054C, strain cdc34, active compounds read low 0.994 | locus YDR226W, strain ADK1, active compounds read low 0.994 | locus YDR477W, strain SNF1, active compounds read low 0.983 | locus YER123W, strain YCK3, active compounds read low 0.996 | locus YER133W, strain GLC7, active compounds read low 0.983 | locus YFL009W, strain cdc4, active compounds read low 0.996 | locus YFL029C, strain CAK1, active compounds read low 1.01 | locus YFR003C, strain YPI1, active compounds read low 0.997 | locus YFR019W, strain FAB1, active compounds read low 1 | locus YFR028C, strain CDC14, active compounds read low 0.994 | locus YGR040W, strain KSS1, active compounds read low 0.984 | locus YGR052W, strain FMP48, active compounds read low 1.02 | locus YGR092W, strain DBF2, active compounds read low 0.961 | [2] 1.01 | locus YHR079C, strain IRE1, active compounds read low 0.966 | locus YHR082C, strain KSP1, active compounds read low 1.14 | locus YHR205W, strain SCH9, active compounds read low 0.98 | locus YIL147C, strain SLN1, active compounds read low 1 | locus YJL095W, strain BCK1, active compounds read low 0.928 | locus YJL128C, strain PBS2, active compounds read low 0.992 | locus YJL157C, strain FAR1, active compounds read low 0.989 | locus YJR016C, strain ILV3, active compounds read low 1 | locus YJR066W, strain TOR1 (second series), active compounds read low 0.948 | locus YJR066W, strain TOR1, active compounds read low 1.15 | locus YKL048C, strain ELM1, active compounds read low 1 | locus YKL067W, strain YNK1, active compounds read low 1.03 | locus YKL101W, strain HSL1, active compounds read low 1 | locus YKL193C, strain SDS22, active compounds read low 1 | locus YKL203C, strain TOR2, active compounds read low 1.06 | locus YLR113W, strain HOG1, active compounds read low 1.01 | locus YLR133W, strain CKI1, active compounds read low 1.02 | locus YLR403W, strain SFP1, active compounds read low 0.97 | locus YML070W, strain DAK1, active compounds read low 0.995 | locus YMR001C, strain CDC5, active compounds read low 1 | locus YMR205C, strain PFK2 (second series), active compounds read low 1.01 | locus YMR277W, strain FCP1, active compounds read low 1 | locus YNL006W, strain LST8, active compounds read low 0.99 | locus YNL020C, strain ARK1, active compounds read low 1.01 | locus YNL161W, strain CBK1, active compounds read low 0.996 | locus YNL183C, strain NPR1, active compounds read low 1.09 | locus YNL207W, strain RIO2, active compounds read low 1.01 | locus YNL222W, strain SSU72, active compounds read low 0.993 | locus YNL307C, strain MCK1 (second series), active compounds read low 0.999 | locus YOL078W, strain AVO1, active compounds read low 1 | locus YOL136C, strain PFK27, active compounds read low 1.01 | locus YOR061W, strain CKA2, active compounds read low 1.02 | locus YOR119C, strain RIO1, active compounds read low 1.05 | locus YOR231W, strain MKK1, active compounds read low 1.05 | locus YOR329C, strain SCD5, active compounds read low 1.01 | locus YPL031C, strain PHO85, active compounds read low 0.995 | locus YPL153C, strain RAD53, active compounds read low 0.99 | locus YPL204W, strain HRR25, active compounds read low 0.991 | locus YPL209C, strain IPL1, active compounds read low 1 | locus YPL256C, strain CLN2, active compounds read low 1.02 | locus YPR025C, strain CCL1, active compounds read low 0.997 | locus YPR106W, strain ISR1, active compounds read low 0.992 | locus YPR111W, strain DBF20, active compounds read low 0.997 | strain NNK1, active compounds read low 0.997 | strain TSCII, active compounds read low 0.997

Cc1ccc(Cl)cc1NC(=S)NCCO
inactive: locus YAL013W, strain DEP1, active compounds read low 1.01 | locus YBR229C, strain ROT2, active compounds read low 1.01 | [1] 1.01 | locus YDL134C, strain PPH21, active compounds read low 0.996 | locus YDR150W, strain NUM1, active compounds read low 1 | locus YEL061C, strain CIN8, active compounds read low 1.02 | locus YGR078C, strain PAC10, active compounds read low 1.02 | locus YGR229C, strain SMI1, active compounds read low 0.999 | [2] 1.02 | locus YHR087W, strain rtc3, active compounds read low 1.01 | locus YJL187C, strain SWE1, active compounds read low 1.01 | locus YJR043C, strain POL32, active compounds read low 0.993 | locus YJR075W, strain HOC1, active compounds read low 0.992 | locus YKL190W, strain CNB1, active compounds read low 1 | locus YLR039C, strain RIC1, active compounds read low 1.02 | locus YLR058C, strain SHM2 (second series), active compounds read low 1.01 | locus YLR085C, strain ARP6, active compounds read low 1 | locus YLR262C, strain YPT6, active compounds read low 1.01 | locus YML094W, strain GIM5, active compounds read low 1.05 | locus YMR219W, strain ESC1, active compounds read low 1 | locus YMR263W, strain SAP30, active compounds read low 0.989 | locus YMR307W, strain GAS1, active compounds read low 0.95 | locus YNL128W, strain TEP1, active compounds read low 1.02 | locus YNL153C, strain GIM3, active compounds read low 1.01 | locus YNL298W, strain CLA4 (second series), active compounds read low 1.03 | locus YNL322C, strain KRE1, active compounds read low 1 | locus YNR030W, strain Alg12, active compounds read low 0.96 | locus YOL006C, strain TOP1, active compounds read low 1.03 | locus YPL055C, strain LGE1, active compounds read low 1.02 | locus YPL241C, strain CIN2, active compounds read low 1 | locus YPR135W, strain CTF4, active compounds read low 1.11
